# Measurements reported in PubChem BioAssay (NCATS).
# Values without a mark were called inactive. For part of these data: Measured potencies and affinities stand elsewhere. Activity calls are given as the source filed them. How the calls were made is not given here.
# What was measured:
# [1] = Ebola virus entry assay, green fluorescence channel
# [2] = Ebola virus entry assay, blue channel fluorescence
# [3] = Ebola virus entry assay, ratio channel
# [4] = Ebola virus entry assay, green channel fluorescence
# [5] = Ebola virus entry assay, reporter ratio channel; Channel type: primary
# [6] = Ebola virus entry assay, blue channel (ratio component)
# Wherever efficacy is given: 0% is about no effect.
SMILES,efficacy [1],AC50 [2],AC50 [3],outcome [4],AC50 [5],outcome [2],outcome [3],outcome [5],outcome [6]
CC(C)(C)C(=O)OCOC(=O)[C@@H]1N2C(=O)[C@@H](NC(=O)[C@H](N)c3ccccc3)[C@H]2SC1(C)C,35%,12.6 µM (active),20 µM (active),inactive,20 µM (active),–,–,–,–
CN1CCN(c2cc3c(cc2F)c(=O)c(C(=O)O)cn3-c2ccc(F)cc2)CC1,8.5%,–,–,inactive,–,inactive,inactive,inactive,–
Oc1c(Cl)cc(Cl)cc1Sc1cc(Cl)cc(Cl)c1O,-26.7%,11.2 µM (active),22.4 µM (active),inactive,22.4 µM (active),–,–,–,–
COC(=O)[C@H]1[C@H]2C[C@@H]3c4[nH]c5cc(OC)ccc5c4CCN3C[C@H]2C[C@@H](OC(=O)/C=C/c2ccc(O)c(OC)c2)[C@@H]1OC,-80.1%,3.55 µM (active),3.16 µM (active),inactive,3.16 µM (active),–,–,–,–
CCCCC1C(=O)N(c2ccccc2)N(c2ccccc2)C1=O,-25%,–,–,inactive,–,inactive,inactive,inactive,–
CCN1CCN(c2cc(-c3ccc(F)cc3)c3c(n2)CCCCCC3)CC1,32.1%,1.41 µM (active),1.78 µM (active),inactive,1.78 µM (active),–,–,–,–
O=C(O)Cc1ccc(CCNS(=O)(=O)c2ccc(Cl)cc2)cc1,18.5%,–,–,inactive,–,inactive,inactive,inactive,–
CCCOc1ccccc1-c1nc2n[nH]nc2c(=O)[nH]1,11%,–,–,inactive,–,inactive,inactive,inactive,–
O=c1[nH]c2cc(C(F)(F)F)c(N3CCOCC3)cc2n(CP(=O)(O)O)c1=O,-34.7%,–,–,inactive,–,inactive,inactive,inactive,inactive
CC(C)NCC(O)c1ccc2ccccc2c1 (stereo not given),20.8%,31.6 µM (active),25.1 µM (active),inactive,25.1 µM (active),–,–,–,–
Nc1ccc(N=Nc2ccccc2)c(N)n1,-23.7%,39.8 µM (active),–,inactive,39.8 µM (active),–,inactive,–,–
Fc1ccc(C(c2ccc(F)cc2)N2CCNCC2)cc1,28.7%,10 µM (active),10 µM (active),inactive,10 µM (active),–,–,–,–
NC(=O)C(=O)N/N=C/c1ccc([N+](=O)[O-])o1,21.5%,–,–,inactive,–,inactive,inactive,inactive,–
C[C@H]1NCc2cc(-c3ccc4c(=O)c(C(=O)O)cn(C5CC5)c4c3OC(F)F)ccc21,-19.7%,–,–,inactive,–,inactive,inactive,inactive,inactive
CC(=O)Nc1cccc(O)c1,28%,–,–,inactive,–,inactive,inactive,inactive,inactive
CN1CC(=O)N2[C@H](c3ccc4c(c3)OCO4)c3[nH]c4ccccc4c3C[C@@H]2C1=O,22.3%,–,–,inactive,–,inactive,inactive,inactive,inactive
Nc1c(CC(=O)O)cccc1C(=O)c1ccc(Br)cc1,18.5%,–,–,inactive,–,inactive,inactive,inactive,inactive
